The values that follow come from PubChem BioAssay (NCATS).

Unmarked numbers belong to inactive results. Inconclusive results are not listed. Calls of active or inactive are those of the source. Unless noted, the call rests on the fitted dose curve; in most records, active means well fitted curve in either direction with a large enough effect (not every such curve was filed as active); inconclusive means small, poorly fitted or top-dose-only effect, or another doubt; inactive means flat fitted curve, though single readings scatter.

In experiment [1] the target is Lysosomal acid glucosylceramidase (Homo sapiens) (UniProt P04062). The experiment can be described thus: Glucocerebrosidase-p2 (AID 348; in the data active means potency below about 10 µM; further: potency means the concentration at half of the fitted maximal effect). Conditions: purified GBA, blue fluorogenic substrate, 40 min. A digest of the protocol:
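Normal human glucocerebrosidase (0.2 nM) with blue fluorogenic substrate (80 uM final) in citrate/phosphate pH 5.9 with 10mM sodium taurocholate, 0.01% tween-20; 40 min RT, NaOH/glycine stop; fluorescence Ex 365/Em 440; AC50 from a titration from 0.6 nM upwards.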

Experiment [2] in a line: AP1 Signaling Pathway (AID 357). Further: on the % scale 0 is the no-effect control and ±100 the full control effect. The note with it: ME-180 AP-1-bla reporter, EGF-induced, beta-lactamase ratio, 5 h; at 7.69 µM (top of the series) unless noted. A digest of the protocol: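 Read-out was the 460nm/530nm emission ratio (excitation 405nm) after CCF4 loading for 2.5 hours at room temperature. Cells carried an AP-1-driven beta-lactamase reporter, were stimulated with EC50 EGF plus compound for 5 hours, and AC50 values came from titrations.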

Experiment [3] in a line: NFAT Signaling Pathway (AID 444).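 Further: carbachol stimulus at about its EC50 of 1 µM final; on the % scale 0 is the no-effect control and ±100 the full control effect.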 The note with it: Jurkat NFAT-bla M1, carbachol, beta-lactamase ratio, 5 h; at 7.69 µM (top of the series) unless noted. A digest of the protocol: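 Jurkat cells with NFAT-driven β-lactamase reporter and co-expressed M1 receptor, stimulated with carbachol (final 1 uM, ~EC50), compound titration, 5 h at 37 °C. CCF4 loaded 1 h at RT; 460/530 nm ratio gave %activity and AC50.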

Experiment [4] is described as follows: Stat Signaling Pathway (AID 446).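 Further: ME-180 cervical cancer cells given 40 pM IL-6 alongside compound; SIE-controlled beta-lactamase reporter measured as 460/530 nm FRET emission ratio; on the % scale 0 is the no-effect control and ±100 the full control effect.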 Conditions: ME-180 SIE beta-lactamase reporter, IL-6 stimulated, 5 h; at 7.69 µM (top of the series) unless noted. A digest of the protocol:
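Normalization used AC90 stimulation (300 pM IL-6) and AC90 inhibition (125 nM pan-JAK inhibitor at 40 pM IL-6). The underlying signal is SIE-driven beta-lactamase in ME-180 cells after 5 h IL-6 exposure with compound.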

Experiment [5] has as its target Glucocorticoid receptor (Homo sapiens) (UniProt P04150). As to the kind of experiment: GR-GFP Redistribution (AID 450;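 active means compounds whose dose series gives a full or clear partial fitted curve of increased nuclear translocation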; further: potency means the concentration at half of the fitted maximal effect). Conditions: U2OS GR-GFP nuclear translocation, laser cytometry, 2 h.
Experiment [6] has the same target. The experiment can be described thus: GR-EFC Redistribution (AID 451; calls by dose curve; further: potency means the concentration at half of the fitted maximal effect). Conditions: CHO-K1 GR-EFC translocation, beta-gal luminescence, 2 h. A digest of the protocol: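 CHO-K1 cells expressing nuclear EA and GR-ED fragments of b-gal; compounds titrated up to 46 uM final, 2 h at 37 C. GR nuclear translocation read as complemented b-gal luminescence after 1 h RT detection.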

Experiment [7] concerns the target Mitogen-activated protein kinase 10 (Mus musculus) (UniProt Q61831). As to the kind of experiment: JNK3 AlphaScreen Assay (AID 530).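 Further: kinase came from lysate of stimulated human HepG2 cells; signal reports phosphorylation of biotinylated GST-cJun 1-79 at Ser73 with 10 µM ATP; on the % scale 0 is the no-effect control and ±100 the full control effect.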 The note with it: JNK3 lysate, c-Jun phosphorylation; series mostly up to 11.4 µM. The method in brief: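 HepG2 lysate (IL-1b/TNFa pre-activated) + biotin-GST-cJun 1-79 + anti-pSer73 cJun; cpd titration, 15 min RT; ATP 10 uM start; Tris pH 7.6, MgCl2, DTT, vanadate; beads in EDTA buffer; AlphaScreen.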
Background: Alpha assays give light when donor and acceptor beads are brought close together.

The target in experiment [8] is 3',5'-cyclic-AMP phosphodiesterase 4B (Homo sapiens) (UniProt Q07343). As to the kind of experiment: qHTS Assay for Inhibitors of PDE-IV (AID 607; active means well fitted activation curve with a large enough effect in the main read-out, with a control signal flat, not every such curve was filed as active; further: % of control where 0% means no effect). The note with it: HEK293 ACTOne CNG channel cells, membrane potential fluorescence; series mostly up to 22.9 µM. The method in brief: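 HEK293 ACTOne cells with CNG channel (1000/well), endogenous PDE4; membrane potential dye, compounds up to 22.9 uM final. Fluorescence Ex 535/Em 590; RO 20-1724 (100 uM final) as reference.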
3',5'-cyclic-AMP phosphodiesterase 4B (Homo sapiens), sequence (Q07343 whole entry, looked up): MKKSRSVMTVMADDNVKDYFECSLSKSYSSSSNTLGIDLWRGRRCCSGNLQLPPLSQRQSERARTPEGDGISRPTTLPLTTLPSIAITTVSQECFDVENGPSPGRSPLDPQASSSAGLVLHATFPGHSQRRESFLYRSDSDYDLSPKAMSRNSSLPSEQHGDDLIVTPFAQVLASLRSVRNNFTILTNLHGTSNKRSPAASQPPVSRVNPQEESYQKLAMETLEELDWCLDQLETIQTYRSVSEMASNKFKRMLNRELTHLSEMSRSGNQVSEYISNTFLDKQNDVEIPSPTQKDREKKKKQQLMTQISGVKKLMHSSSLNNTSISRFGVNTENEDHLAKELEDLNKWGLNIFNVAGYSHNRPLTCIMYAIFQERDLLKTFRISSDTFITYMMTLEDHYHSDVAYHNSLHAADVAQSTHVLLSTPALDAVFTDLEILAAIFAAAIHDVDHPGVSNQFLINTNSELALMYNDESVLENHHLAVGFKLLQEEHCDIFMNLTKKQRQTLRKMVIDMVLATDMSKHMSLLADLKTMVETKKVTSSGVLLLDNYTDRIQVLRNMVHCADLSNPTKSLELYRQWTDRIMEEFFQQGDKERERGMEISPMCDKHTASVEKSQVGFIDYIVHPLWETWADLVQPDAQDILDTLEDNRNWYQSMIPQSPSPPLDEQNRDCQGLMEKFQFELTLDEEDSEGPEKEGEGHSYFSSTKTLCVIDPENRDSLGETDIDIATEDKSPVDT
Background: Quantitative high-throughput screening tests each substance at several concentrations.

The target of experiment [9] is Cytochrome P450 3A4 (Homo sapiens) (UniProt P08684). As to the kind of experiment: qHTS Assay for Activators of Cytochrome P450 3A4 (AID 885; active means well fitted curve in the direction sought with a large enough effect; an effect the other way counts as inactive or inconclusive; further: nearly all actives have a fitted effect of over 65% in size). The note with it: recombinant CYP3A4, Luciferin-PPXE luminescence, 60 min; series mostly up to 11.4 µM. A digest of the protocol:
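Human CYP3A4 dealkylates Luciferin-PPXE to luciferin, which luciferase detection converts to light. Substrate was at its KM (25uM), buffer 200mM KPO4, reaction 60 min at RT.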

Experiment [10] has as its target Cytochrome P450 2D6 (Homo sapiens) (UniProt P10635). As to the kind of experiment: qHTS Assay for Inhibitors and Substrates of Cytochrome P450 2D6 (AID 891; active means well fitted curve in the direction sought with a large enough effect; an effect the other way counts as inactive or inconclusive; further: nearly all actives have a fitted effect of over 60% in size; further: potency means the concentration at half of the fitted maximal effect). The note with it: recombinant CYP2D6, luciferin-ME EGE luminescence; series mostly up to 11.4 µM. A digest of the protocol:
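Luminescent read-out of luciferin formed by 5 nM human CYP2D6 demethylating 30 uM Luciferin-ME EGE (Km level) over 60 min at room temperature after NADPH regeneration addition. Data normalized to full inhibition by 1.43 uM quinidine.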

The target in experiment [11] is Cytochrome P450 2C19 (Homo sapiens) (UniProt P33261). The experiment can be described thus: qHTS Assay for Inhibitors and Substrates of Cytochrome P450 2C19 (AID 899; active means well fitted curve in the direction sought with a large enough effect; an effect the other way counts as inactive or inconclusive; further: nearly all actives have a fitted effect of over 60% in size; further: potency means the concentration at half of the fitted maximal effect). Conditions: recombinant CYP2C19, luciferin-H EGE luminescence; series mostly up to 11.4 µM. A digest of the protocol: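 Luminescent read-out of luciferin formed from Luciferin-H EGE (10uM, equal to KM). Enzyme 5nM in 50mM KPO4; compound added, 10 min at 37C, then NADPH regenerating system for 60 min at 37C. Full inhibition defined by 57uM ketoconazole.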
Cytochrome P450 2C19 (Homo sapiens), sequence (P33261 whole entry, looked up): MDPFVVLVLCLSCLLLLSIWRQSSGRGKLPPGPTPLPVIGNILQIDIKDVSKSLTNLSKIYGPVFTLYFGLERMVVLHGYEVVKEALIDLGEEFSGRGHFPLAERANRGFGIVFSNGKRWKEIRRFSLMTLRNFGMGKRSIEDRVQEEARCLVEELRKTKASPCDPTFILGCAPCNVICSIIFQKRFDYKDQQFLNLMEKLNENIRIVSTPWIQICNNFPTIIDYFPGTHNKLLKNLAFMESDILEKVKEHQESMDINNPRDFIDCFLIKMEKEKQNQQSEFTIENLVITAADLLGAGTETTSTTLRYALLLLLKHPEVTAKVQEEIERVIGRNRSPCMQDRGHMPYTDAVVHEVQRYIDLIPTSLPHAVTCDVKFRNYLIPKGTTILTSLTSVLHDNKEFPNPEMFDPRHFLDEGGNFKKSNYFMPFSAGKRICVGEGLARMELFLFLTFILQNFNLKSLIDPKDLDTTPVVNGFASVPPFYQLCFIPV

Experiment [12] can be described thus: qHTS Assay for Identification of Small Molecule Agonists for Hypoxia Response Element Signaling Pathway (AID 914; active means well fitted activation curve with a large enough effect in the signal ratio, with a control signal flat, not every such curve was filed as active; the % refers to the signal ratio; further: % of control where 0% means no effect). Conditions: ME-180 (cervical carcinoma) HRE-bla reporter, beta-lactamase ratio, CoCl2, 17 h; activation: active compounds read high. The method in brief:
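Read-out: CCF4 FRET ratio of 460nm to 530nm emission (excitation 405nm) after 2.5 hours at room temperature, taken from HRE-bla ME-180 cells that had been exposed to compound and EC50 CoCl2 for 17 hours.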

Experiment [13] concerns the target Cytochrome P450 3A4 (Homo sapiens) (UniProt P08684). The experiment can be described thus: qHTS Assay for Inhibitors and Substrates of Cytochrome P450 3A4 (AID 884; active means well fitted curve in the direction sought with a large enough effect; an effect the other way counts as inactive or inconclusive; further: on the % scale 0 is the no-effect control and ±100 the full control effect; nearly all actives have a fitted effect of over 50% in size). The note with it: recombinant CYP3A4, Luciferin-PPXE luminescence; series mostly up to 57.1 µM. A digest of the protocol: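 Luminescent readout of luciferin produced by CYP3A4 (20 nM) dealkylation of Luciferin-PPXE, 25 uM (its KM). NADPH-driven reaction ran 60 min at RT after 10 min compound preincubation; data scaled to 57 uM ketoconazole as 100% inhibition.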

Cytochrome P450 2D6 (Homo sapiens), sequence (P10635 whole entry, looked up): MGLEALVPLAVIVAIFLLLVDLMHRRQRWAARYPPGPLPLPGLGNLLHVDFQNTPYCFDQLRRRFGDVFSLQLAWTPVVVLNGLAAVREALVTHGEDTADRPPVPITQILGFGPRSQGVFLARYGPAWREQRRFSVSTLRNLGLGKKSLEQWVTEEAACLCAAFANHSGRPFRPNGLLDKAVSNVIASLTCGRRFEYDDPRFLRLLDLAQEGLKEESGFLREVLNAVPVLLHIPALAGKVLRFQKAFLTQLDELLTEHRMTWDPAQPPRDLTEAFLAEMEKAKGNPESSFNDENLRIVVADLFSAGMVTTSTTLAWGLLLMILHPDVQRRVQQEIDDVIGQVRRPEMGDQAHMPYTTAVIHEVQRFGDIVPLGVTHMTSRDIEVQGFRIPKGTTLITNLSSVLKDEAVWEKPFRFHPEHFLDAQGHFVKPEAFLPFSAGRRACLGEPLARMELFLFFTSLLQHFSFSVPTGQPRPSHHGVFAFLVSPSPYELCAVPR
Glucocorticoid receptor (Homo sapiens), sequence (P04150 whole entry, looked up, the tested form may be a part): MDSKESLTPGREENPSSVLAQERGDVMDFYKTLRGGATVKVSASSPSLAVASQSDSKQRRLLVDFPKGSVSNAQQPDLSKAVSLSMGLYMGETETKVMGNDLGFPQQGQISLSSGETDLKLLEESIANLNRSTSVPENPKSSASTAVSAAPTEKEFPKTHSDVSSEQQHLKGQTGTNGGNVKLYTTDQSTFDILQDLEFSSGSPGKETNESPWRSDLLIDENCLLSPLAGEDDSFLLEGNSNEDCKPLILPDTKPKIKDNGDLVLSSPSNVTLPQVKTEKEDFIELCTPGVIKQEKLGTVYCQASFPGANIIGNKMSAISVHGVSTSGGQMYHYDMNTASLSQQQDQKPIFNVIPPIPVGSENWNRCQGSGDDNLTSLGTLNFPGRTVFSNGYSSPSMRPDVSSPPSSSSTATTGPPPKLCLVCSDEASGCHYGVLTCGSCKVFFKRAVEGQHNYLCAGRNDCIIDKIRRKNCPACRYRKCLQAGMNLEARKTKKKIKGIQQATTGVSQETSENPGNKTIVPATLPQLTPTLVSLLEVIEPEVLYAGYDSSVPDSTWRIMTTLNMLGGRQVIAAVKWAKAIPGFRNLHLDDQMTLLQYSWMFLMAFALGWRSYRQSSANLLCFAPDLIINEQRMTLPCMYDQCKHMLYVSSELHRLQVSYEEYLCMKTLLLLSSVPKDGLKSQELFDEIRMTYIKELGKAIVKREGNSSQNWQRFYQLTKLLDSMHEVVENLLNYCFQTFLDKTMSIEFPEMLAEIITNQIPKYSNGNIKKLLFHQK
Cytochrome P450 3A4 (Homo sapiens), sequence (P08684 whole entry, looked up): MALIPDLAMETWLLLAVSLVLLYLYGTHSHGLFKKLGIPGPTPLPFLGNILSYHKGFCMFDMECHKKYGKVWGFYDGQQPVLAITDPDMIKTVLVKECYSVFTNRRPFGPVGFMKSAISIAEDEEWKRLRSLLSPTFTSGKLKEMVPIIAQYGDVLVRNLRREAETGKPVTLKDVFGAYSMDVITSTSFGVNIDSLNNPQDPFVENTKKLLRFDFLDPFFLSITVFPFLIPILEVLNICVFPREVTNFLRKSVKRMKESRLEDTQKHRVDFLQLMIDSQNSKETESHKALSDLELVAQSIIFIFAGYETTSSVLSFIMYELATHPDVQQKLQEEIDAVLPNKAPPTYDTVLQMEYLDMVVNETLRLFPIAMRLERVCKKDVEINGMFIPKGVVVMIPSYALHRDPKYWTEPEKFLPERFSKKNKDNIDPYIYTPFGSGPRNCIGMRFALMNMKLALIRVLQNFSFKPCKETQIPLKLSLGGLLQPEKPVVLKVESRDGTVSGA
Lysosomal acid glucosylceramidase (Homo sapiens), sequence (P04062 whole entry, looked up): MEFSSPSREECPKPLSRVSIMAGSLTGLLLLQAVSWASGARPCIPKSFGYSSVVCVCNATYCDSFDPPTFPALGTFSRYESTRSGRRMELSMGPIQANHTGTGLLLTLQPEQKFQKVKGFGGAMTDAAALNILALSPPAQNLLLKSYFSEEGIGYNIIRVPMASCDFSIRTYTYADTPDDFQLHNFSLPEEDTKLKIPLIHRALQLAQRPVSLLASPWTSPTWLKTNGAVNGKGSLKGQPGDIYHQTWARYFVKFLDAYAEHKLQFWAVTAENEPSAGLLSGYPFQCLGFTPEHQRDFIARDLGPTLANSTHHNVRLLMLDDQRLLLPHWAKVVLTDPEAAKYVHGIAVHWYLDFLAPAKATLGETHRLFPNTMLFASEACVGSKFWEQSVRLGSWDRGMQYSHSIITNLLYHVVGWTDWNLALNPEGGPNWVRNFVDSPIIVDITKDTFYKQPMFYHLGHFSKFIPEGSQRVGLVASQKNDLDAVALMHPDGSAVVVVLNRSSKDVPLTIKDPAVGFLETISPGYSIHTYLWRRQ

Take `Cc1ccc(CSC(N)=Nc2ccccc2)cc1C`: the Potency in experiment [1] was greater than 11.4 µM; in experiment [5], greater than 46 µM; in [6], greater than 9.22 µM; in experiment [10] it was 0.794 µM (active); in experiment [11], 2 µM (active). In addition, the activity change, negative = inhibition in experiment [2] is 6.56%; in experiment [3], -3.46%. The activity, negative = inhibition in [4] is -10.5%. The Potency entry in [7], in experiment [8] and in experiment [9] was “inactive” in each case.

On to `Cc1cc(=O)oc2cc(O)c(CN(C)CC(=O)O)cc12`, for which the Potency in [1] was greater than 11.4 µM; in [5] it was greater than 46 µM; in experiment [6], greater than 9.22 µM. The activity change, negative = inhibition in experiment [2] was 8.78%; in [3] it was 10.9%. For the same compound, in [4], the activity, negative = inhibition was -5.54%. Moreover, the Potency result in experiment [7], in experiment [8] and in experiment [11] was “inactive” in each case. The activation in [12] was 2.1%.

For the compound `NS(=O)(=O)c1cc(C(=O)O)c(Cl)c([N+](=O)[O-])c1Cl`, the results for the Potency in experiment [1], in [5] and in [6] were greater than 11.4 µM, greater than 46 µM and greater than 9.22 µM, respectively. Moreover, the activity change, negative = inhibition in experiment [2] was 10.9%; in [3], 18.5%. Also, in experiment [4], the activity, negative = inhibition was 13.1%. Besides, the Potency result in [7], in experiment [8], in [10] and in experiment [11] was “inactive” in each case.

On to `CC(C)(C)c1c2c(c(C(C)(C)C)c3c1OCN(Cc1ccccc1)C3)OCN(Cc1ccccc1)C2`, for which the values for the Potency in [1], in [5] and in experiment [6] were greater than 11.4 µM, greater than 46 µM and greater than 9.22 µM, respectively. For the same compound, the values for the activity change, negative = inhibition in [2] and in [3] were 0.594% and 0.0878%, respectively. Further, in experiment [4], the activity, negative = inhibition is -2.37%. Also, the Potency entry in experiment [7], in experiment [8] and in experiment [11] was “inactive” each time.

Turning to `CN(C)Cc1c[nH]c2nc[nH]c(=O)c12`, the Potency in experiment [1] was greater than 11.4 µM; in experiment [5], greater than 46 µM; in [6] it was greater than 9.22 µM. Further, the activity change, negative = inhibition is 1.16% in experiment [2] and -5.56% in experiment [3]. Also, the activity, negative = inhibition in [4] was 1.72%. Further, the Potency entry in [7], in [8] and in experiment [10] was “inactive” throughout.

Consider `NS(=O)(=O)c1nc(S(=O)(=O)O)c2[nH]cnc2n1`, for which the Potency in [1] was greater than 11.4 µM; in [5] it was greater than 46 µM; in experiment [6], greater than 9.22 µM. The results for the activity change, negative = inhibition in experiment [2] and in [3] were 7.59% and 2.24%, respectively. For the same compound, the activity, negative = inhibition in [4] was 2.49%. Moreover, the Potency entry in experiment [7], in experiment [8] and in experiment [11] was “inactive” in each case.

For the compound `N#C/C(=C(\O)C(=O)O)c1ccc(-c2cccc3ccccc23)cc1`, the Potency in experiment [1] was greater than 11.4 µM; in experiment [5] it was greater than 46 µM; in experiment [6], greater than 9.22 µM. Further, the activity change, negative = inhibition in experiment [2] was -3.67%; in experiment [3] it was 4.07%. Besides, in experiment [4], the activity, negative = inhibition was 3.75%. For the same compound, the Potency result in [7], in experiment [8] and in experiment [11] was “inactive” throughout.

In the case of `S[C@@H]1CCCN(Cc2ccccc2)C1`, the Potency in experiment [1] is greater than 11.4 µM; in experiment [5] it was greater than 46 µM; in experiment [6] it was greater than 9.22 µM; in experiment [10], 0.794 µM (active); in experiment [11], 3.16 µM (active). Besides, the activity change, negative = inhibition was 1.2% in experiment [2] and -16.1% in experiment [3]. The activity, negative = inhibition in experiment [4] was 2.98%. Moreover, the Potency entry in experiment [7], in experiment [8] and in [9] was “inactive” in each case.

On to `NC[C@@H](O)CSCc1ccc(Cl)cc1`, for which the Potency was greater than 11.4 µM in [1], greater than 46 µM in experiment [5], greater than 9.22 µM in [6] and 3.16 µM (active) in experiment [10]. Besides, the figures for the activity change, negative = inhibition in experiment [2] and in [3] were -2.84% and 21.3%, respectively. In experiment [4], the activity, negative = inhibition is 0.417%. For the same compound, the Potency result in experiment [7] and in experiment [8] was “inactive” each time.

On to `CSc1nc2cc(S(=O)(=O)N3CCCCC3)ccc2s1`, for which the Potency in experiment [1] is greater than 11.4 µM; in experiment [5], greater than 46 µM; in [6], greater than 9.22 µM; in experiment [11] it was 1.26 µM (active). Moreover, the figures for the activity change, negative = inhibition in [2], in [3] and in experiment [13] were -19.7%, -0.492% and 50.1% [at 11.4 µM], respectively. Besides, the activity, negative = inhibition in experiment [4] is -6.1%. In addition, the Potency entry in experiment [7] and in experiment [8] was “inactive” in each case.

Take `c1ccc2sc(SCN(C3CCCCC3)C3CCCCC3)nc2c1`: the Potency in [1] was greater than 11.4 µM; in [5] it was greater than 46 µM; in experiment [6], greater than 9.22 µM; in [10], 1.58 µM (active). Also, the activity change, negative = inhibition is 4.99% in [2] and -7.96% in experiment [3]. The activity, negative = inhibition in [4] was -3.43%. Moreover, the Potency result in [7] and in [8] was “inactive” in each case.

Consider `COc1ccc(-c2nc3cnc(Oc4ccccc4)nc3n(C3CC3)c2=O)cc1`, for which the Potency is greater than 11.4 µM in experiment [1], greater than 9.22 µM in experiment [5] and greater than 46 µM in [6]. Also, the activity change, negative = inhibition in experiment [2] was -23.1%; in experiment [3], 15.1%. Moreover, the activity, negative = inhibition in experiment [4] is 4.9%. Further, the Potency entry in [7], in experiment [8] and in experiment [9] was “inactive” in each case.

Take `CC1(C)[C@@H]2CC[C@@]1(CS(=O)(=O)Nc1ccccc1)C(=O)C2`: the Potency in [1] was greater than 11.4 µM; in experiment [5], greater than 46 µM; in [6] it was greater than 9.22 µM; in experiment [11], 2 µM (active). For the same compound, the activity change, negative = inhibition in experiment [2] is -11.4%; in experiment [3] it was 4.16%. In experiment [4], the activity, negative = inhibition is -7%. The Potency result in experiment [7] and in experiment [8] was “inactive” throughout.

For the compound `CC(C)(C)c1ccc(O)c(CN(Cc2cc(C(C)(C)C)ccc2O)C2CCCCC2)c1`, the Potency was greater than 11.4 µM in experiment [1]; greater than 46 µM in experiment [5]; greater than 9.22 µM in [6]; 0.501 µM (active) in experiment [10]; 1.58 µM (active) in experiment [11]. Besides, the activity change, negative = inhibition is 5.42% in experiment [2] and -3.2% in [3]. In addition, the activity, negative = inhibition in [4] was 6.32%. For the same compound, the Potency result in experiment [7] and in experiment [8] was “inactive” in each case.
